ChEMBL document CHEMBL3988442, “University of Dundee, Small-Polar-MMV Screening Library” (2021)
The whole screen tested about 38,000 compounds, of which about 1,200 (3.2%) showed an effect of 50% or more. The median lay at about -58%. Only a selection was taken, and strong results are over-represented in it overall.

The molecules below were run on Plasmodium falciparum (assay: Calibr Malaria Delayed Death Assay SOP). Settings: concentration 4.99e-06 (unit not given; other assays of the set use mol/L).
Type: functional, organism-based
Set-up: scale not given: in the data most compounds retested in dose-response had high values

| SMILES | Percent Effect |
| --- | --- |
| OCC1CCCCN1CCn1ccnc1-c1nc2ccccc2[nH]1 (stereo not drawn) | 10.13% |
| Cc1cncc(C(=O)N[C@@H]2CC[C@@H](N3CCOCC3)[C@@H]2O)c1 | -132.2% |
| Cc1cnc(C(=O)N(CCN(C)C)Cc2ccc(Cl)cc2)cn1 | -38.51% |
| Cc1csc(NC(=O)C2CCN(Cc3cccc4c3OCCO4)CC2)n1 | -33.92% |
| COCCn1ccnc1C1CCCN(c2ncnc3c2CCC3)C1 (stereo not drawn) | -114.3% |
| CN(C)[C@@H]1CCN(S(=O)(=O)C2CC2)[C@H]1Cc1ccccc1.O=C(O)C(F)(F)F | 63.58% |
| CCCN(C)CC1CCN(c2ccc(Br)c(C)n2)C1 (stereo not drawn) | 72.9% |
| COCCC(=O)N(Cc1ccccn1)Cc1ccccc1C | -111.9% |
| CC(NC(=O)Cc1ccccc1F)(C(N)=O)c1cccc(Cl)c1 (stereo not drawn) | -10.09% |
| CC(C)c1ccc(CN2CCC3(CCCN(c4nncs4)C3)C2)cc1.O=C(O)C(F)(F)F (stereo not drawn) | 73.03% |
| COc1nn(C)c2c1CCCN(C(=O)c1cscn1)C2 | -85.03% |
| OC1(CN2CCCC2)CCCN(Cc2c[nH]c(CC3CCCC3)n2)C1 (stereo not drawn) | 36.89% |
| Cc1ccsc1CN(c1nc(CCN)nc2ccccc12)C1CC1 | 51.16% |
| CC(=O)NCc1ccc(C(=O)N2CCCC(n3cncn3)C2)o1 (stereo not drawn) | -131.6% |
| Cc1nc(CO[C@@H]2CC[C@H]3[C@H]2OCCN3Cc2cccnc2)cs1.O=C(O)C(F)(F)F.O=C(O)C(F)(F)F.O=C(O)C(F)(F)F | -25.46% |
| CCc1cc(CN(C)C(=O)c2cnc3c(c2)nc(N)n3CC)on1 | -104.3% |
| CC(C)[C@H]1CN(c2ccncc2)C[C@@H]1NS(=O)(=O)N(C)C | -51.73% |
| Cc1ccc(C)c(S(=O)(=O)NC(=O)c2cccc3c2OCCO3)c1 | -117.7% |
| O=C(O)C(F)(F)F.O=C1CCCN1Cc1nnc2n1CCN(Cc1ccoc1)CC2 | -13.9% |
| Cn1cc(C[C@H]2[C@H](O)CCN2Cc2ccc3c(c2)OCO3)cn1 | -152.7% |
| CC[C@@H](C)[C@@H](N)C(=O)Nc1cccc(-c2cnc(NCCO)nc2)c1 | -39.72% |
| C[C@@H]1CN(C(=O)C2CCS(=O)(=O)CC2)CC[C@@]1(O)C1CCOCC1 | 70.51% |
| CC1CCN(C(=O)c2cnc3cc(C(=O)N(C)C)n(C)c3c2)CC1 | -87.49% |
| FC(F)(F)c1ccc2nc([C@H]3CCN(C4CCCCC4)C3)[nH]c2c1 | 83.6% |

| SMILES | Percent Effect |
| --- | --- |
| COCC1CC2(CCN(CC3CC3)CC2)CN1Cc1ccccn1.O=C(O)C(F)(F)F.O=C(O)C(F)(F)F (stereo not drawn) | 39.61% |
| CSc1ccc(-c2nc(CN3C[C@@H](C)NC[C@@H]3C)c(C)o2)cc1 | -63.77% |
| c1ccc2c(c1)CCN(c1nc(-c3ccncc3)nc3c1CCNC3)C2 | 59.82% |
| CN1CCN(c2ccc(NC(=O)c3ccccn3)c(C(F)(F)F)c2)CC1 | -41.85% |
| CS(=O)(=O)N1CCC2(CCN(Cc3nccs3)CC2)CC1.O=C(O)C(F)(F)F | -92.74% |
| Oc1ccc(N2CCC(Cc3ccccc3)CC2)nn1 | -73.68% |
| CN1CCC2(CC1)OC(C(=O)NCc1cccnc1)Cn1ccnc12 (stereo not drawn) | -146% |
| CCS(=O)(=O)N1CCN(Cc2cccnc2)c2nc(C)ccc2C1.O=C(O)C(F)(F)F.O=C(O)C(F)(F)F | 2.753% |
| COCCOCC(=O)Nc1ccnn1-c1ccc(Cl)cc1 | -102.7% |
| CCC(CNC(=O)CNC(C)=O)Oc1cccc(F)c1 (stereo not drawn) | 84.82% |
| CCn1cnnc1CNC(=O)N1CCN(CC(C)C)CC1 | -55.6% |
| Cc1ccsc1CN(C)Cn1nccc1-c1cccnc1 | -75.2% |
| Cn1ccnc1C(=O)N[C@@H]1CN(Cc2ccc(F)cc2)[C@@H]2CCCO[C@@H]21.O=C(O)C(F)(F)F | -85.57% |
| CSCC[C@@H](CO)NC(=O)c1sc(-c2ccc(Cl)cc2)nc1C | -102.9% |
| Cc1ccc(C(=O)Nc2nnc(CC(C)C)s2)c(-n2cnnn2)c1C | -82.26% |
| C=C(C)CN1CCCC(NS(C)(=O)=O)C1 (stereo not drawn) | -112.5% |
| Cc1cc(C)nc(NC2CCC(=O)N(C)C2)n1 (stereo not drawn) | -38.75% |
| Cc1ccccc1CN1C[C@@H](CN(C)CCO)[C@@H](CO)C1 | 6.489% |
| Cc1nc2ccccc2nc1CN1CCCC1c1c(C)nn(C)c1C (stereo not drawn) | 56.82% |
| COC(=O)NCC(=O)N1CCCC1c1nc(-c2ccccc2F)c[nH]1 (stereo not drawn) | -22.14% |
| COC(=O)CNC(=O)C(C)Oc1ccccc1C(F)(F)F (stereo not drawn) | -63.42% |
| Cc1nc(C2CCCN(C(=O)c3cc(-c4ccccc4)[nH]n3)C2)no1 (stereo not drawn) | -103.7% |
| O=C(CNC(=O)C1(c2ccc(F)cc2F)CCC1)Nc1ccccn1 | -17.94% |
| CCOc1ccc2[nH]c3c(N(C)CC4OCCO4)ncnc3c2c1 | -160.2% |

| SMILES | Percent Effect |
| --- | --- |
| COCCN1C[C@@H]2CN(C(=O)[C@H]3CCCO3)C[C@@H]2C1=O | -140.9% |
| Cc1cccc(COC2COC3(CCN(S(C)(=O)=O)CC3)C2)n1.O=C(O)C(F)(F)F (stereo not drawn) | -59.75% |
| Cc1cnn(CCNCc2nccn2CC(F)(F)F)c1 | 12.08% |
| C[C@@H]1CN(C(=O)CCN2CCCC2)CC[C@@]1(O)C1CCOCC1 | -34.11% |
| CC(NCc1ccc(OCC(N)=O)cc1)c1ccc2c(c1)CCCC2 (stereo not drawn) | 72.97% |
| c1cnnc(N2CCCC2CNc2ncnc3c2CCC3)c1 (stereo not drawn) | -141.7% |
| CC(C)c1nsc(N2CCC(OCCN3CCOCC3)CC2)n1 | -47.66% |
| CS(=O)(=O)N1C[C@@H]2COC[C@]2(COCC(=O)N2CCCC2)C1 | -14.15% |
| CC(C)[C@@H]1CN(Cc2ccsc2)C[C@H]1NS(=O)(=O)N(C)C | 65.02% |
| Cc1cccc(CN2CCC(c3nnsc3S(C)(=O)=O)CC2)c1 | -50.13% |
| O=C(NCCN1CCCC1)c1cc2c(s1)CCN2C(=O)c1ccccc1 | -40.79% |
| COc1ccc(C[C@H]2CN(c3cc(OC)ncn3)CC[C@@H]2OC)cc1.O=C(O)C(F)(F)F | -3.62% |
| Cn1ccnc1CN1CCCN(C(=O)c2ccc(Cl)o2)CC1 | -26.42% |
| Cc1cccc(-c2[nH]ncc2CNCC2CCN(CC(C)O)CC2)c1 (stereo not drawn) | -49.15% |
| O=C(C1CC(=O)N(c2n[nH]c3cc(Br)ccc23)C1)N1CCSCC1 (stereo not drawn) | -122.2% |
| Cc1ccc(C(CNCc2cccn2C)N2CCOCC2)s1 (stereo not drawn) | -42.34% |
| Cc1cc(F)ccc1S(=O)(=O)N1CCN(C)c2ccncc21 | 20.68% |
| CNC(=O)C1CCCN1c1nc(C)c2ccccc2n1 (stereo not drawn) | -23.49% |
| O=C(NCC(O)C1CC1)Nc1cnn(Cc2ccccc2)c1 (stereo not drawn) | -47.94% |
| COCCn1cnnc1CCNc1cc(C)nc2ccnn12 | -117.5% |
| O=C(O)C(F)(F)F.O=C(O)C(F)(F)F.c1cnc(N2CCO[C@H]3CN(Cc4ccsc4)C[C@H]32)nc1 | 32.67% |
| Cc1nc2n(n1)CC(NCc1ccc(Cl)c3cccnc13)CC2 (stereo not drawn) | 12.21% |
| Cc1c(C)n(Cc2ccncc2)c2nc3c(c(N)c12)CCCCCC3 | 27.24% |
| Cc1cc(C)c2[nH]c(C(=O)NCCN3CCCC3=O)c(C)c2c1 | -119.1% |

| SMILES | Percent Effect |
| --- | --- |
| COC(=O)CNCC1(O)CCCN(Cc2cccc(F)c2F)C1=O (stereo not drawn) | -57.14% |
| CO[C@H]1CN(C(C)C)C[C@@H]1NC(=O)Nc1ccc2oc(C)cc2c1 | -10.12% |
| CCc1[nH]c2ccc(CNC(=O)c3cnc(N)nc3C)cc2c1C | -136.6% |
| Cc1c(C)n(CC(O)CN2CCCCCC2)c2c(Cl)cccc12 (stereo not drawn) | 50.38% |
| c1ccc(OCCCNCc2cccs2)nc1 | 17.97% |
| CS(=O)(=O)NC1CC2(CCN(CCF)CC2)Oc2ccccc21.O=C(O)C(F)(F)F (stereo not drawn) | -76.24% |
| COc1cc(OC)c(C2CC(=O)Oc3cc(C)[nH]c(=O)c32)c(OC)c1 (stereo not drawn) | -23.56% |
| Cc1ncsc1CNCC(C)c1nc2ccccc2o1 (stereo not drawn) | -88.91% |
| O=C(O)C(F)(F)F.O=C(O)C(F)(F)F.O=C(O)C(F)(F)F.c1cnc(N2CCN(C3CCC[C@@H]4CN(CC5CC5)C[C@H]34)CC2)nc1 (stereo partly drawn) | 48.04% |
| O=C(Cc1ccn[nH]1)N1CCc2cc(Br)sc2C1 | -31.09% |
| CCN1Cc2ccccc2N(C(=O)C2CCC2)CCC1=O | -10.23% |
| Cc1nn(C)cc1-c1ccnc(N2CCCN(CC(C)C)CC2)n1 | -23.38% |
| Cc1ncsc1CN1C[C@@H]2CCCO[C@@H]2[C@H](Nc2ccccn2)C1.O=C(O)C(F)(F)F.O=C(O)C(F)(F)F | -27.39% |
| Cc1ccc(C)c(Oc2cc(-n3nc(C)c(C#N)c3N)nc(C)n2)c1 | -175% |
| Cc1ccc(N2CCc3sc(C(=O)NCCN4CCCC4)cc32)nn1 | -55.34% |
| CC[C@H]1CN2CC[C@H]1C[C@@H]2CNC(=O)Nc1ccccc1 | -66.09% |
| CCc1nc(CN2CCCN(Cc3noc(C4CC4)n3)CC2)cs1 | -72.76% |
| CC(=O)N(C)C(c1cccc(F)c1)c1ccccn1 (stereo not drawn) | -75.26% |
| CC1CCCN(C(=O)Nc2ccc(F)c(C(N)=O)c2)C1 (stereo not drawn) | -56.74% |
| NC(=O)CCN(CC(=O)NCc1ccccn1)c1ccc(F)cc1 | -98.56% |
| O=C(CCn1ccc2cc(Br)ccc21)NC[C@@H]1CCCN2CCCC[C@H]12 | 65.78% |
